# Source: the supplement of paper PMC6555819
# Experiments:
# Test in all cases: PBM binding z-score (relative to random genomic background probes); higher = stronger binding; sequences stand for … in GC…GCGATTGACAGCGTAGAATGAAGG
# [1] = test system: PPARg:RXRa DBDmut IVT, anti-RXR (DBD mutation: RXRa K156A/R161A, NR concentration 270 nM, RXRa partner concentration 90 nM)
# Summary of the method: (§1)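 Binding buffer was PBS pH 7.4 with 2% milk, 0.02% Triton X-100, 1 mM DTT, 0.2 mg/mL BSA and 0.4 mg/ml salmon testes DNA. In it, ligand-free nuclear receptor dimers were incubated 1 h on custom Agilent 4×180K protein-binding microarrays carrying double-stranded probes. Antibodies against each partner (one per run) detected binding, and z-scores were calculated against random background probes after regression normalization of scanned fluorescence.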
# [2] = test system: PPARg:RXRa IVT, anti-PPARg (NR concentration 270 nM, RXRa partner concentration 90 nM)
# Summary of the method: as §1
# [3] = test system: PPARg DBDmut:RXRa IVT, anti-PPARg (DBD mutation: PPARg1 K132A/R137A, NR concentration 270 nM, RXRa partner concentration 90 nM)
# Summary of the method: as §1
# [4] = test system: PPARg DBDmut IVT, anti-PPARg (DBD mutation: PPARg1 K132A/R137A, NR concentration 270 nM)
# Summary of the method: as §1
# [5] = test system: PPARg homodimer (NR concentration 180 nM)
# Summary of the method: as §1
# [6] = test system: PXR:RXRa (NR concentration 270 nM, RXRa partner concentration 90 nM)
# Summary of the method: as §1
# [7] = test system: PXR homodimer (NR concentration 270 nM)
# Summary of the method: as §1
# [8] = test system: RARa:RXR (NR concentration 270 nM, RXRa partner concentration 90 nM)
# Summary of the method: as §1
# [9] = test system: RARa homodimer (NR concentration 270 nM)
# Summary of the method: as §1
# [10] = test system: RARb:RXRa (NR concentration 270 nM, RXRa partner concentration 90 nM)
# Summary of the method: as §1
Sequence,PBM binding z-score [1],PBM binding z-score [2],PBM binding z-score [3],PBM binding z-score [4],PBM binding z-score [5],PBM binding z-score [6],PBM binding z-score [7],PBM binding z-score [8],PBM binding z-score [9],PBM binding z-score [10]
CCTCGGAGTACAGAAGGTCAGAGCTGTCCGCTTT,0.368,-0.113,-0.995,-1.23,1.8,1.83,0.165,2.18,0.283,2.69
TCTAGTTGGTCACGGAGATCACACACGACGGGTA,2.55,2.3,0.815,0.952,0.853,0.363,0.241,0.735,0.576,1.57
CCTACTGGGCCATTCAGAGGTCATTGCTCATATG,4.61,4.29,-0.1,-0.505,1.87,4.7,2.5,4.24,0.689,3.01
GCTAGTTGGTCAGTAAAAGGTCACACAACGGTCG,0.826,2.77,0.539,0.321,3.81,5.2,1.19,6.17,2.05,4.43
CGAACGAGGGCATGAGTTGATAGAAAATGCCGAT,2.74,1.89,-0.343,-0.182,0.547,0.565,0.619,0.664,0.132,1.87
CCTGCTTGGTCATGGTCAGCTAATCTACAGTATG,0.417,0.0763,-1.17,-0.614,0.0024,-0.154,-0.228,-0.106,-0.318,1.24
TCTTGTAGATCAAGCAGGTTAAGACAGCCTGAGT,1.59,0.85,0.703,0.0402,-0.449,0.414,0.135,0.668,-0.0996,0.151
AGAATGAGGTTAAGATAAGGGAAACAGAATACAT,2.37,2.34,1.82,1.35,1.38,1.12,0.744,1.8,1.27,1.83
TCTCGGAGGACACGAAAGGACAGAGCTCGACATC,1.47,0.125,-0.295,-0.96,-0.288,-0.168,-0.334,0.0232,-0.282,2.03
CCTCACGGGTCACTGACAGGTTATAGCATTTGGA,1.77,2.15,-0.537,-0.176,1.89,3.33,0.0959,3.98,0.868,3.85
TCGAGTAGGTTACCAAGGGGGCATTCAGCTTTCT,3.32,4.07,4.92,5.1,1.17,2.98,0.477,2.6,-0.167,1.98
CGTCAAAGTTCAAGGTAACCTAACAGAAAGCAGC,0.978,2.67,0.466,0.361,2.09,4.03,2.12,3.26,1.18,5.37
TGAATGAGGTTATAAGATCAAGGAACGTTGCAAA,1.04,1.84,0.592,0.326,0.811,0.776,-0.0343,1.37,0.338,1.18
CTACCAAGGTAAACAAGGTCGTTGATTACTATTC,1.19,0.986,-0.194,0.206,0.169,2.25,1.6,1.75,0.382,0.851
ATATGTCGGTTACATCCGGGTCATTCAGGCTATG,2.55,3.18,2.61,1.84,1.05,2.85,2.72,2.88,0.00144,1.91
TCTAGCAGGCCAGAGGGTCACTTAAGAGGTACGG,0.598,0.688,-0.762,-0.435,0.442,1.35,-0.462,2.27,-0.441,2.19
ACTATTAGTTGAGACGAGGGCAACCCATAGGTTG,0.0223,0.455,0.5,0.77,0.831,1.31,0.412,0.966,0.536,1.07
CCTTACAGGTCACTCCAGGTTATAGCATCGGAGT,4.37,4.23,0.516,0.777,2.41,4.74,0.873,3.71,1.13,4.61
TCTGCTAGGTCAGTGGGTCAGCTAACGAGCTGCC,4.42,5.76,0.364,-0.282,1.24,0.857,-0.958,2.11,-0.00938,3.77
TCTGCCAGGTCAGTTGGTCAGCTAACGAGCTGCC,1.26,1.9,-0.28,0.0313,0.213,0.349,-0.79,0.976,-1.08,3.29
AGACTGAGGTTATACGTAGATCAGGGAAGAAAGT,0.425,0.435,0.201,0.0103,0.623,1.09,0.133,1.68,0.064,1.46
CCCAGCAGGCCAATCTGGGTCACTCAAGGCTTGA,3.08,4.97,-0.484,-1.45,0.339,1.31,-0.346,1.46,-0.731,1.63
ATCGGAAGGTCGAAGGTGAGTATACCCACCCGAA,-0.338,1.53,0.343,-0.28,1.26,1.65,0.401,2.34,-0.118,2.55
AGTCAAAGTTCACTAGCTAACGTAAGATTCAGCT,-0.129,1.99,0.927,0.426,1.85,3.57,1.99,2.79,0.935,4.56
